According to PubChem BioAssay (Tox21):
Records with an inconclusive call do not appear. Entries that show only a call come without a potency. A number with no mark means an inactive call. Activity calls are given as the source filed them. Unless noted, the call rests on the fitted dose curve; in most records, active means well fitted curve in the direction sought with a large enough effect in the repeat runs; inconclusive means weak or mixed curves; inactive means no such curve, though single readings can be large; an effect the other way counts as inactive or inconclusive.

Legend:
[1] = qHTS assay to identify small molecule agonists of the vitamin D receptor (VDR) signaling pathway - cell viability counter screen (AID 743224); further: series mostly up to about 63 µM; nearly all actives have a fitted effect of over 50% in size
Outline: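 Cytotoxicity counter screen: VDR-bla cells, 16 h compound exposure at 37C, 5% CO2; CellTiter-Glo luminescence, 30 min RT, same wells as bla read.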

[2] = qHTS assay to identify small molecule antagonists of the vitamin D receptor (VDR) signaling pathway - cell viability counter screen (AID 743225); further: nearly all actives have a fitted effect of over 50% in size
Outline: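 Parallel cytotoxicity test: VDR-UAS-bla HEK 293T, 3 nM (final) 1-alpha,25-dihydroxyvitamin D3 with test compound, 16 h, 37C. Endpoint is CellTiter-Glo luminescence in the same wells.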

[3] = qHTS assay to identify small molecule agonists of the NFkB signaling pathway (AID 1159509; active means well fitted curve in the direction sought with a large enough effect in the signal ratio in the repeat runs, not every such curve was filed as active; the % refers to the signal ratio; further: series mostly up to about 61 µM)
Outline: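 Readout: FRET fluorescence, 405 nm excitation, 460/530 nm emission; beta-lactamase expression disrupts FRET. Cells: ME-180 stably carrying NF-kB-driven bla reporter. Compound exposure 5 hr, 37 C, 5% CO2.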

[4] = qHTS assay to identify small molecule agonists of the NFkB signaling pathway - cell viability counter screen (AID 1159515; calls by dose curve; further: series mostly up to about 61 µM; nearly all actives have a fitted effect of over 55% in size)
Outline: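 ME-180 NFkB-bla cells, 2,000/well; overnight attach; compound 5 hr, 37 C/5% CO2; LiveBLAzer substrate 1.5 hr RT; then CellTiter-Glo in same wells, 30 min RT, luminescence read.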

[5] = qHTS assay to identify small molecule agonists of the endoplasmic reticulum stress response signaling pathway (AID 1159516; active means well fitted activation curve with a large enough effect in the signal ratio in the repeat runs, not every such curve was filed as active; the % refers to the signal ratio)
Outline: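 HeLa ESRE-bla reporter line; cpd 5 h, 37 C/5% CO2; LiveBLAzer B/G FRET substrate 2 h RT; ex 405, em 460/530 nm.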

[6] = qHTS assay to identify small molecule agonists of the endoplasmic reticulum stress response signaling pathway - cell viability counter screen (AID 1159517; calls by dose curve;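 further: HeLa cells carrying an ER stress response element beta-lactamase reporter; series mostly up to about 61 µM; nearly all actives have a fitted effect of over 50% in size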)
Outline: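 After overnight attachment, ESRE-bla HeLa cells were treated with Tox21 library compounds for 5 hr. CellTiter-Glo luminescence, read 30 min post-addition at room temperature, reported viability.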

[7] = qHTS assay to identify small molecule antagonists of the retinoid-related orphan receptor gamma (ROR-gamma) signaling pathway - cell viability counter screen (AID 1159520); further: nearly all actives have a fitted effect of over 50% in size
Outline: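 Cytotoxicity was read from cellular ATP (CellTiter-Glo luminescence) after 16 hr at 37 C with 1 uM doxycycline induction. The inducer was added 2 hr after compound transfer to Tet-on ROR gamma CHO cells.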

[8] = target: Nuclear receptor ROR-gamma (Homo sapiens) (UniProt P51449); experiment: qHTS assay to identify small molecule antagonists of the retinoid-related orphan receptor gamma (ROR-gamma) signaling pathway (AID 1159521; further: nearly all actives have a fitted effect of over 50% in size; further: potency means the concentration at half of the fitted maximal effect;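 on activity change, negative = inhibition: CHO cells with doxycycline inducible ROR-gamma driving an RORE luciferase reporter; top concentration of the series differs between compounds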)
Outline: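 Decreased RORE-driven luciferase luminescence indicates antagonism. Tet-on RORγ CHO cells received compound, then 1 uM final doxycycline 2 h later; signal read after 16 h incubation.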

[9] = qHTS assay to identify small molecule agonists of the AP-1 signaling pathway - cell viability counter screen (AID 1159525; calls by dose curve; further: nearly all actives have a fitted effect of over 55% in size)
Outline: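 Intracellular ATP by Cell Titer Glo luminescence (30 min, RT) in the same ME-180 AP-1-bla wells after the 5 h compound exposure at 37 °C. Normalised to tetra n-octyl ammonium bromide and DMSO controls.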

[10] = qHTS assay to identify small molecule agonists of the AP-1 signaling pathway (AID 1159526; calls by dose curve)

| Structure (SMILES) | Potency [1] | Potency [2] | outcome [3] | outcome [4] | outcome [5] | outcome [6] | Potency [7] | Potency [8] | outcome [9] | Potency [10] | activity, negative = cytotoxicity [7] | activity change, negative = inhibition [8] | activation [10] |
| --- | --- | --- | --- | --- | --- | --- | --- | --- | --- | --- | --- | --- | --- |
| Cc1c(C(=O)NCCO)[n+](=O)c2ccccc2n1[O-] | inactive | inactive | inactive | inactive | inactive | inactive | inactive | inactive | inactive | – | – | – | – |
| O=C1CCN(c2ccccc2)N1 | – | – | inactive | inactive | inactive | inactive | inactive | inactive | inactive | – | – | – | – |
| Cc1ccc(C=O)s1 | inactive | inactive | inactive | inactive | inactive | inactive | inactive | inactive | inactive | – | – | – | – |
| CC1CN(c2ccccc2)NC1=O (stereo unspecified) | – | – | inactive | inactive | inactive | inactive | inactive | inactive | inactive | – | – | – | – |
| O=C1CCCCCCCCCCC(=O)OCCO1 | inactive | inactive | inactive | inactive | inactive | inactive | inactive | inactive | inactive | – | – | – | – |
| CC(C)C1=CC2=CC[C@@H]3[C@](C)(CCC[C@@]3(C)C(=O)O)[C@H]2CC1 | inactive | inactive | inactive | inactive | inactive | inactive | inactive | inactive | inactive | – | – | – | – |
| CC(=O)Oc1cc(C(C)C)c(OCCN(C)C)cc1C | inactive | inactive | inactive | inactive | inactive | inactive | inactive | inactive | inactive | – | – | – | – |
| Cc1cc2nc(N)sc2cc1C | inactive | – | inactive | inactive | inactive | inactive | inactive | inactive | inactive | – | – | – | – |
| CC1=C2[C@H](/C=C(\C)C(=O)O)CC[C@@H](C)[C@H]2CC1 | inactive | inactive | inactive | inactive | inactive | inactive | inactive | inactive | inactive | – | – | – | – |
| CCN(CC)CC1CCCCN1CC(=O)N1c2ccccc2C(=O)Nc2cccnc21 (stereo unspecified) | inactive | inactive | inactive | inactive | inactive | inactive | inactive | inactive | inactive | – | – | – | – |
| O=Cc1ccc(F)c(Br)c1 | inactive | inactive | inactive | inactive | inactive | inactive | inactive | inactive | – | inactive | – | – | – |
| Cc1c(N)cccc1N | inactive | inactive | inactive | inactive | inactive | inactive | inactive | inactive | – | inactive | – | – | – |
| CC(C)CC(=O)OCc1ccccc1 | inactive | inactive | inactive | inactive | inactive | inactive | inactive | inactive | – | inactive | – | – | – |
| CCCCNC(=S)NCCCC | – | inactive | inactive | inactive | inactive | inactive | inactive | inactive | inactive | – | – | – | – |
| CC(C)C[C@H](NC(=O)OCC1c2ccccc2-c2ccccc21)C(=O)O | inactive | inactive | inactive | inactive | inactive | inactive | inactive | inactive | inactive | – | – | – | – |
| CCCCCOc1ccc(C2SC(=O)NC2=O)cc1OCC (stereo unspecified) | – | – | inactive | inactive | inactive | inactive | inactive | inactive | – | inactive | – | – | – |
| ClC(Cl)Cl | inactive | – | inactive | inactive | inactive | inactive | inactive | 48.2 µM (active) | – | – | – | – | – |
| CCCN(CCC)C(=O)C(CCC(=O)O)NC(=O)c1ccccc1 (stereo unspecified) | inactive | inactive | inactive | inactive | inactive | inactive | inactive | inactive | – | inactive | – | – | – |
| Cc1cccc(C)c1NC(=O)CN1CCCCCC1 | inactive | inactive | inactive | inactive | inactive | inactive | inactive | inactive | inactive | – | – | – | – |
| CN(C)C(=O)NC1(c2ccccc2)CCN(CCC[C@]2(c3ccc(Cl)c(Cl)c3)CCCN(C(=O)c3ccccc3)C2)CC1 | inactive | inactive | inactive | inactive | inactive | inactive | – | – | – | – | -2.5% [at 19 µM] | -21% [at 19 µM] | 11.5% [at 15.8 µM] |
| Cc1ccc(C(C)C)cc1O | inactive | inactive | inactive | inactive | inactive | inactive | inactive | inactive | inactive | – | – | – | – |
| NC/C=C/C(=O)O | inactive | inactive | inactive | inactive | inactive | inactive | inactive | inactive | – | inactive | – | – | – |
| CCCC1CCC(=O)O1 (stereo unspecified) | inactive | inactive | inactive | inactive | inactive | inactive | inactive | inactive | – | inactive | – | – | – |
| O=C(O)[C@@H](O)[C@H](O)[C@H](O)[C@@H](O)C(=O)O | inactive | – | inactive | inactive | inactive | inactive | inactive | inactive | – | inactive | – | – | – |
| CCOC(=O)C(Br)c1ccccc1 (stereo unspecified) | inactive | inactive | inactive | inactive | inactive | inactive | inactive | inactive | – | inactive | – | – | – |
| CCCCCCOc1ccc(N)cc1 | – | inactive | inactive | inactive | inactive | inactive | inactive | inactive | inactive | – | – | – | – |
| OCC(CBr)(CBr)CBr | inactive | inactive | inactive | inactive | inactive | inactive | inactive | inactive | – | inactive | – | – | – |
